Source: PubChem BioAssay (Tox21)
“And” between values parts separate entries of the source, which are not always exact repeats. Equal values may be shown once. Inconclusive results are not listed. Entries that show only a call come without a potency. The source made the active and inactive calls. Unless noted, calls follow the shape of the dose curve; as a rule, active = well fitted curve in the direction sought with a large enough effect in the repeat runs; inconclusive = weak or mixed curves; inactive = no such curve, though single readings can be large; an effect the other way counts as inactive or inconclusive.

Legend:
[1] = target: Luciferin 4-monooxygenase (Photinus pyralis) (UniProt P08659); assay: qHTS assay to identify small molecule inhibitors of firefly luciferase (AID 1224835); also: nearly all actives have a fitted effect of over 25% in size
How it was run: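 Inhibition of purified Photinus luciferase is measured by luminescence. Substrate levels (D-luciferin, ATP) sit at their KM values. Each compound is tested in a concentration series.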

[2] = qHTS assay to identify small molecule agonists of the constitutive androstane receptor (CAR) signaling pathway - cell viability counter screen (AID 1224836); also: nearly all actives have a fitted effect of over 45% in size
How it was run: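 HepG2-CYP2B6-hCAR, 2500 cells/well, 4 h pre-incubation; cpd 15 conc + PK11195 0.75 uM final; 23 h, 37 C/5% CO2; CellTiter-Fluor, fluorescence.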

[3] = qHTS assay to identify small molecule antagonists of the constitutive androstane receptor (CAR) signaling pathway - cell viability counter screen (AID 1224837); also: nearly all actives have a fitted effect of over 45% in size
How it was run: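 In quantitative HTS format, compounds at 15 concentrations were applied to HepG2 cells double-transfected with hCAR and CYP2B6-2.2kb under 50 nM CITCO stimulation; live-cell protease activity was read after 23 hr via CellTiter-Fluor.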

[4] = target: Nuclear receptor subfamily 1 group I member 3 (Homo sapiens) (UniProt Q14994); assay: qHTS assay to identify small molecule antagonists of the constitutive androstane receptor (CAR) signaling pathway (AID 1224838); also: nearly all actives have a fitted effect of over 40% in size
How it was run: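 CITCO-stimulated (50 nM final) HepG2 cells stably transfected with hCAR and CYP2B6-2.2kb luciferase were exposed to compounds at 15 concentrations for 24 h at 37 C/5% CO2. A luciferase reagent was added and luminescence recorded after 30 min.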

[5] = target: Nuclear receptor subfamily 1 group I member 3 (Homo sapiens) (UniProt Q14994); assay: qHTS assay to identify small molecule agonists of the constitutive androstane receptor (CAR) signaling pathway (AID 1224839); also: nearly all actives have a fitted effect of over 15% in size
How it was run: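 HepG2-CYP2B6-hCAR cells, 2500/well, 4 h pre-incubation; compounds 15 conc.; PK11195 0.75 uM final; 24 h, 37 C/5% CO2; ONE-Glo luciferase read.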

[6] = qHTS assay to identify small molecule antagonists of the estrogen related receptor signaling pathway with the pleiotropic PPARgamma coactivator (PGC) from Tox21 10K library - cell viability counter screen (AID 1224840; active = well fitted cell-killing curve with a large enough effect in the repeat runs, not every such curve was filed as active; also: nearly all actives have a fitted effect of over 40% in size)
How it was run: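 Viability counter screen, PGC/ERR cells: 17.5 h compound exposure at 37 C, CellTiter-Fluor fluorescence endpoint.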

[7] = qHTS assay to identify small molecule antagonists of the estrogen related receptor signaling pathway with the pleiotropic PPARgamma coactivator (PGC) from Tox21 10K library (AID 1224841; call rule not given here; also: actives are mostly falling curves and most rising ones were filed inactive; nearly all actives have a fitted effect of over 50% in size)
How it was run: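 In the PGC/ERR line, DMSO solutions of test chemicals are pin-delivered to 2,000 cells/well six hours after dispensing. Following eighteen hours' incubation, One-Glo reagent is added and luminescence recorded.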

[8] = qHTS assay to identify small molecule agonists of the estrogen related receptor signaling pathway with the pleiotropic PPARgamma coactivator (PGC) from Tox21 10K library (AID 1224842); also: nearly all actives have a fitted effect of over 15% in size
How it was run: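 Luminescence from One-Glo (30 min, room temperature) measured after PGC/ERR cells had 18 h at 37 C with pinned compound (23 nL in DMSO). Cells had been seeded at 2,000 per well and pre-incubated 6 h.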

[9] = target: Thyrotropin receptor (Homo sapiens) (UniProt P16473); assay: qHTS assay to identify small molecule agonists of the thyroid stimulating hormone receptor (TSHR) signaling pathway (AID 1224843; calls by dose curve; also: nearly all actives have a fitted effect of over 45% in size)
How it was run: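 A cell-based cAMP HTRF format was run in TSHR-transfected HEK293 cells, 800 per well. Treatment: 30 min, room temperature. Detection: 1 h with labelled cAMP and anti-cAMP cryptate. Concentration-response over 15 points, three replicates.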

[10] = qHTS assay to identify small molecule agonists of the hypoxia (HIF-1) signaling pathway - cell viability counter screen (AID 1224844; calls by dose curve; also: nearly all actives have a fitted effect of over 50% in size)
How it was run: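 Same wells as the HIF-1 reporter screen; ME-180 cells carrying HRE-bla, 17 hr treatment at 37C; CellTiter-Glo luminescence read after 30 min at room temperature.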
Potency is read from the fitted curve at half-maximal effect.

Chain of Nuclear receptor subfamily 1 group I member 3 (Homo sapiens) (Q14994 whole entry, looked up): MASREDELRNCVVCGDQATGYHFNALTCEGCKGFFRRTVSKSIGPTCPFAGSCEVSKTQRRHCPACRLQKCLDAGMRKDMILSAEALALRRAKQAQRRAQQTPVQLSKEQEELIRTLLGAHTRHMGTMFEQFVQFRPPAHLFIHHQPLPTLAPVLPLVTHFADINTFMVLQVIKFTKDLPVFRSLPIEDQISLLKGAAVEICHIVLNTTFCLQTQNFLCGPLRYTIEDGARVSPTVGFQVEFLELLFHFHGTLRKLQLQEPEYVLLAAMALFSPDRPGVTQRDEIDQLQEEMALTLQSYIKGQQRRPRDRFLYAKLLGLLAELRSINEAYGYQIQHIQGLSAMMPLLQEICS
Chain of Thyrotropin receptor (Homo sapiens) (P16473 whole entry, looked up): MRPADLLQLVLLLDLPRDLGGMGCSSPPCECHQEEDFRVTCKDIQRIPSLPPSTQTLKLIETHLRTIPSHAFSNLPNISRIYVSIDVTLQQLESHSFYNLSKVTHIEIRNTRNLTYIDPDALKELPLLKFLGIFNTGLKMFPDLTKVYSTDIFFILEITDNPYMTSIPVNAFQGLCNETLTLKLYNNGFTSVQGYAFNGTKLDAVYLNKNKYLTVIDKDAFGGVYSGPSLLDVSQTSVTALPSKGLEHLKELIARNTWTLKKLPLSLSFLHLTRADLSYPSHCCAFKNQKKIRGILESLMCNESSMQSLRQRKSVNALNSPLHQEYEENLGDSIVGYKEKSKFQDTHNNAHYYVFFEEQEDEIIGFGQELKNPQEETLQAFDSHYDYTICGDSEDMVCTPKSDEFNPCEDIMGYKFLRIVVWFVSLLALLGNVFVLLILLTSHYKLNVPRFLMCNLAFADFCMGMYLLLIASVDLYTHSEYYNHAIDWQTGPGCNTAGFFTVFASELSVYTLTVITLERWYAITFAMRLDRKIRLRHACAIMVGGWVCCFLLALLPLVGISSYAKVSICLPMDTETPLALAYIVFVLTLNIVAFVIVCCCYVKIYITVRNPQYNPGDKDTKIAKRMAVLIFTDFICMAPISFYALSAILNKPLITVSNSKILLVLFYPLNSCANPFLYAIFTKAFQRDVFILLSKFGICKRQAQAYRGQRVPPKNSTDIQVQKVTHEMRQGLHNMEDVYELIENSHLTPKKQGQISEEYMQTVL
Chain of Luciferin 4-monooxygenase (Photinus pyralis) (P08659 whole entry, looked up): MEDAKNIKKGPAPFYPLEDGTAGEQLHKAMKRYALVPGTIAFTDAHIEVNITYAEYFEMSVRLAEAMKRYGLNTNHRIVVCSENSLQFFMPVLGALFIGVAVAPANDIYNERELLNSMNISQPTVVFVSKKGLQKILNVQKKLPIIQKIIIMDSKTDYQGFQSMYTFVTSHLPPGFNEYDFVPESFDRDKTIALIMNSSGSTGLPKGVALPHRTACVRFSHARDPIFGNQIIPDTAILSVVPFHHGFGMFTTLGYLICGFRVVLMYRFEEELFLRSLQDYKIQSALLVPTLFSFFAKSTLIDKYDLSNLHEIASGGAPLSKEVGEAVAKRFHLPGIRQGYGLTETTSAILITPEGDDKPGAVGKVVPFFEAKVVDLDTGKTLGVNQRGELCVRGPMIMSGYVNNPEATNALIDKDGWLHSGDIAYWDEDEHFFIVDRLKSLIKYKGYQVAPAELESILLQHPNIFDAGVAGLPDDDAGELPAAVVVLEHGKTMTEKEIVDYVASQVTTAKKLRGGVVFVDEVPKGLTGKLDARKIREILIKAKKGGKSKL

| SMILES | Potency [1] | Potency [2] | Potency [3] | Potency [4] | Potency [5] | Potency [6] | Potency [7] | Potency [8] | Potency [9] | Potency [10] |
| --- | --- | --- | --- | --- | --- | --- | --- | --- | --- | --- |
| C=CC(=O)OCCn1c(=O)n(CCOC(=O)C=C)c(=O)n(CCOC(=O)C=C)c1=O | inactive | 48.6 µM (active) | 19.3 µM (active) | 24.3 µM (active) | inactive | 15.4 µM (active) | 15.4 µM (active) | inactive | 27.3 µM (active) | 12.3 µM (active) |
| O=C(c1ccc(F)cc1)C1CCN(CCn2c(=O)[nH]c3ccccc3c2=O)CC1 | inactive | inactive | inactive | inactive | inactive | inactive | inactive | inactive | inactive |  |
| Cc1c(C)c2c(c(C)c1OC(=O)CCC(=O)O)CC[C@@](C)(CCC[C@H](C)CCC[C@H](C)CCCC(C)C)O2 | inactive | inactive | inactive | inactive | inactive | inactive | inactive | inactive | inactive | 1.4 µM (active) |
| Cc1cccc(N(C)C(=S)Oc2ccc3c(c2)C2CCC3C2)c1 (stereo not given) | inactive | inactive | inactive | inactive | 21.1 µM (active) | inactive | inactive | inactive | inactive | inactive |
| COC(=O)c1cc(Cl)ccc1OC | inactive | inactive | inactive | inactive | inactive | inactive |  |  | inactive |  |
| CCCC1O[C@@H]2C[C@H]3[C@@H]4CCC5=CC(=O)C=C[C@]5(C)[C@H]4[C@@H](O)C[C@]3(C)[C@]2(C(=O)CO)O1 (stereo not given in full) | inactive | inactive | inactive | inactive | inactive | inactive | 48.6 µM (active) | inactive |  |  |
| O=c1[nH]sc2cc(Cl)ccc12 | 17.4 µM (active) | inactive | inactive | 0.001 µM (active) | inactive | inactive |  | inactive | inactive | 0.535 µM (active) |
| CC(C)CCCCCCCCCCCCCCC(=O)O | 35.6 µM (active) | inactive | inactive | inactive | inactive | inactive |  | inactive |  | 17.4 µM (active) |
| O=C(O)c1ccc(Cl)c(Cl)c1 | inactive | inactive | inactive | inactive | inactive | inactive | inactive | inactive | inactive | inactive |
| Cc1oc(-c2ccccc2)nc1CCC(=O)c1ccc(CC2SC(=O)NC2=O)cc1 (stereo not given) | inactive | inactive | inactive | inactive | inactive | inactive | inactive | inactive | inactive | inactive |
| CCCC(C)c1ccccc1O (stereo not given) | inactive | inactive | inactive | inactive | inactive | inactive |  |  |  |  |
| CCc1cc(Cc2cc(CC)cc(C(C)(C)C)c2O)c(O)c(C(C)(C)C)c1 | inactive | 61.1 µM (active) | 61.1 µM (active) | 21.7 µM (active) | inactive | 43.3 µM (active) | 27.3 µM (active) | inactive | inactive | 11 µM (active) |
| O=C1C=CC(=O)N1 | 32.6 µM (active) | 55.9 µM (active) | 55.9 µM (active) | 31.4 µM (active) | inactive | 44.4 µM (active) |  | inactive | 7.04 µM (active) | 11.3 µM (active) |
| CCC(C)Nc1ccc(NC(C)CC)cc1 (stereo not given) | 40.7 µM (active) | 19.7 µM (active) | 31.2 µM (active) | 27.8 µM (active) | inactive | 15.7 µM (active) |  | inactive |  | 12.5 µM (active) |
| Clc1ccc2cc3ccccc3cc2c1 | inactive | inactive | inactive | inactive | 54.4 µM (active) | inactive |  | 68.5 µM (active) |  | inactive |
| C[C@H](CCC(=O)O)[C@H]1CC[C@H]2[C@@H]3CC[C@@H]4C[C@H](O)CC[C@]4(C)[C@H]3CC[C@]12C | inactive | inactive | inactive | inactive | inactive | inactive | 68.3 µM (active) | inactive |  | 43.5 µM (active) and 34.7 µM (active) |
| C1CCCC1 | inactive | inactive | inactive | inactive | inactive | inactive |  | inactive | inactive | inactive |
| CCc1cc(SCc2sc(-c3ccc(C(F)(F)F)cc3)nc2CN2CCN(c3ccc(OC)cc3)CC2)ccc1OCC(=O)O | inactive | inactive | inactive | inactive | inactive | 34.4 µM (active) | 19.3 µM (active) | inactive |  |  |
| CC(C)(C)C(=O)OCOC(=O)[C@@H]1N2C(=O)[C@@H](NC(=O)[C@H](N)c3ccccc3)[C@H]2SC1(C)C | inactive | inactive | inactive | inactive | inactive | inactive | inactive | inactive | inactive | inactive |
| CCCCCCCCCCCCCCCS(=O)(=O)Oc1ccccc1 | inactive | inactive | inactive | inactive | inactive | inactive |  |  |  |  |

| SMILES | Potency [1] | Potency [2] | Potency [3] | Potency [4] | Potency [5] | Potency [6] | Potency [7] | Potency [8] | Potency [9] | Potency [10] |
| --- | --- | --- | --- | --- | --- | --- | --- | --- | --- | --- |
| N#CC1(c2ccc(F)cc2)CCC(=O)CC1 | inactive | inactive | inactive | inactive | inactive | inactive | inactive | inactive | inactive | inactive |
| Cc1cc(O)c(Cl)c(C)c1Cl | inactive | inactive | inactive | inactive | inactive | inactive | inactive | inactive | inactive | inactive |
| O=c1[nH]sc2ccccc12 | 20 µM (active) | 54.5 µM (active) | 27.3 µM (active) | 21.7 µM (active) | inactive | 48.6 µM (active) | 27.3 µM (active) | inactive |  | 21.9 µM (active) |
| OC1(c2ccc(Cl)c(C(F)(F)F)c2)CCN(CCCC(c2ccc(F)cc2)c2ccc(F)cc2)CC1 | inactive | 23.7 µM (active) | 13.3 µM (active) | 13.3 µM (active) | inactive | 18.8 µM (active) | 29.8 µM (active) | inactive | inactive |  |
| O=C1c2ccccc2Cc2ccccc21 | inactive | inactive | inactive | inactive | 21.8 µM (active) | inactive | inactive |  | inactive | inactive |
| CCOc1nc2cccc(C(=O)OC(C)OC(=O)OC3CCCCC3)c2n1Cc1ccc(-c2ccccc2-c2nn[nH]n2)cc1 (stereo not given) | 56.4 µM (active) | inactive | inactive | inactive | inactive | 43.2 µM (active) |  | inactive | inactive | 19.5 µM (active) |
| CN(C)C(=O)C1(N2CCCCC2)CCN(CC[C@@]2(c3ccc(Cl)c(Cl)c3)CN(C(=O)c3ccccc3)CCO2)CC1 | inactive | 50.9 µM (active) | 50.9 µM (active) | 50.9 µM (active) | inactive | 28.6 µM (active) | 50.9 µM (active) | inactive |  |  |
| COC(=O)C1=C(C)NC(C)=C(C(=O)OCCc2ccc(N3CCN(C(c4ccccc4)c4ccccc4)CC3)cc2)C1c1cccc([N+](=O)[O-])c1 (stereo not given) | inactive | inactive | inactive |  |  |  |  |  |  |  |
| CCC(C)(C)C1CCCCC1OC(C)=O (stereo not given) | inactive | inactive | inactive | inactive | inactive | inactive |  | inactive | inactive | inactive |
| CCC(N)(CO)CO | inactive | inactive | inactive | inactive | inactive | inactive | inactive | inactive |  | inactive |
| Cc1cc(O)c(C(C)(C)C)cc1Sc1cc(C(C)(C)C)c(O)cc1C | inactive | 48.5 µM (active) | 54.4 µM (active) | 21.6 µM (active) | inactive | 30.6 µM (active) |  | inactive | 9.67 µM (active) | 9.75 µM (active) |
| COc1cc(-c2ccc(N=C=O)c(OC)c2)ccc1N=C=O | inactive | inactive | inactive | inactive | inactive | inactive |  | inactive |  |  |
| O=c1[nH]cnc2nc[nH]c12 | inactive | inactive | inactive | inactive | inactive | inactive |  | inactive | inactive | inactive |
| CC1(C)CCC(C)(C)c2cc(C(=O)Nc3ccc(C(=O)O)cc3)ccc21 | 79.6 µM (active) | inactive | inactive | inactive | inactive | inactive | inactive | inactive | inactive | inactive |
| CN(C)[C@@H]1C(=O)C(C(N)=O)=C(O)[C@@]2(O)C(=O)C3=C(O)c4c(O)cccc4C[C@H]3C[C@@H]12 | inactive | inactive | inactive | inactive | inactive | inactive | 26.6 µM (active) | inactive | inactive | inactive |
| COCCCC/C(=N\OCCN)c1ccc(C(F)(F)F)cc1 | inactive | inactive | inactive | inactive | inactive | inactive | 2.98 µM (active) | inactive | inactive |  |
| CCCCCCCCOc1ccccc1C(=O)Nc1ccc(C(=O)OCC[N+](C)(CC)CC)cc1 | inactive | inactive | inactive | inactive | inactive | inactive |  |  |  | 7.56 µM (active) |
| NC(=O)NS(=O)(=O)c1ccc(N)cc1 | inactive | inactive | inactive | inactive | inactive | inactive |  |  | inactive | inactive |
| CCC1=C[C@@H]2CN(C1)Cc1c([nH]c3ccccc13)[C@@](C(=O)OC)(c1cc3c(cc1OC)N(C)[C@H]1[C@@](O)(C(=O)OC)[C@H](OC(C)=O)[C@]4(CC)C=CCN5CC[C@]31[C@@H]54)C2 | inactive | 4.22 µM (active) | 2.37 µM (active) | 0.106 µM (active) | inactive |  | inactive | inactive |  |  |
